Compound activity as filed in PubChem BioAssay.
A selection: hits, their analogues and other compounds. The true share with any hit is near 3.9%.
Mot1-301 SUMO: blocks SUMOylation pathway, rescuing yeast Mot1-301 growth | S. cerevisiae Mot1-301 growth rescue, ATP luminescence, 38.5C; percent above DMSO median, 100 means doubled | growth rescue, % at 18.8 µM | actives 1% (n = 320,000) | AID 2716;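 active = every valid replicate shows activation above 250% relative to neutral control wells; inactive = the rest, any valid replicate at or below 250%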;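 note: OY570 slx delta 5 strain wells were the positive control but not used for scaling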
CDK5 inh: blocks human CDK5/p35 kinase activity; actives 0.01% (n = 330,000); Q00535+Q15078; Recombinant CDK5/p35, ADP-Glo luminescence, 60 min; inhibition, % at 10 µM;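 active = highest replicate inhibition of at least 50% and at least 75% of replicates reaching 50%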;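 note: plate controls were DMSO neutral control for no effect and GW8510 at 10 µM for full effect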
ALR inh: human ALR oxidase inhibition via reduced H2O2. AID 485317. actives 3.8% (n = 290,000). P55789. purified ALR, DTT oxidation, H2O2 HRP-luminol luminescence. inhibition, % (concentration not given with the values);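 active = mean replicate inhibition above about 79%, with every replicate also reaching it, limit read from the data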
Glyco luc inh: blocks N-linked glycosylation in D54 reporter cells; D54 ERlucT glycosylation luciferase reporter, 24 h; percent of 100 nM tunicamycin response; reporter increase, % at 12.5 µM; actives 0.23% (n = 360,000); AID 588692;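 active = mean luciferase reporter signal, scaled so untreated is 0 and the glycosylation-blocking control 100, at or above a set limit in every replicate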;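 note: luciferase carries N-glycosylation sites so blocking glycosylation raises the light; 0% = median of neutral control wells and 100% = median of 100 nM tunicamycin wells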
NSD2 inh: inhibitors of human histone methyltransferase NSD2; AID 743445; actives 0.54% (n = 310,000); NSD2 peptide methylation, AlphaScreen, 120 min; inhibition, % at 12.5 µM; in the data active = inhibition above about 50%
Target sequence (O96028 whole entry, looked up): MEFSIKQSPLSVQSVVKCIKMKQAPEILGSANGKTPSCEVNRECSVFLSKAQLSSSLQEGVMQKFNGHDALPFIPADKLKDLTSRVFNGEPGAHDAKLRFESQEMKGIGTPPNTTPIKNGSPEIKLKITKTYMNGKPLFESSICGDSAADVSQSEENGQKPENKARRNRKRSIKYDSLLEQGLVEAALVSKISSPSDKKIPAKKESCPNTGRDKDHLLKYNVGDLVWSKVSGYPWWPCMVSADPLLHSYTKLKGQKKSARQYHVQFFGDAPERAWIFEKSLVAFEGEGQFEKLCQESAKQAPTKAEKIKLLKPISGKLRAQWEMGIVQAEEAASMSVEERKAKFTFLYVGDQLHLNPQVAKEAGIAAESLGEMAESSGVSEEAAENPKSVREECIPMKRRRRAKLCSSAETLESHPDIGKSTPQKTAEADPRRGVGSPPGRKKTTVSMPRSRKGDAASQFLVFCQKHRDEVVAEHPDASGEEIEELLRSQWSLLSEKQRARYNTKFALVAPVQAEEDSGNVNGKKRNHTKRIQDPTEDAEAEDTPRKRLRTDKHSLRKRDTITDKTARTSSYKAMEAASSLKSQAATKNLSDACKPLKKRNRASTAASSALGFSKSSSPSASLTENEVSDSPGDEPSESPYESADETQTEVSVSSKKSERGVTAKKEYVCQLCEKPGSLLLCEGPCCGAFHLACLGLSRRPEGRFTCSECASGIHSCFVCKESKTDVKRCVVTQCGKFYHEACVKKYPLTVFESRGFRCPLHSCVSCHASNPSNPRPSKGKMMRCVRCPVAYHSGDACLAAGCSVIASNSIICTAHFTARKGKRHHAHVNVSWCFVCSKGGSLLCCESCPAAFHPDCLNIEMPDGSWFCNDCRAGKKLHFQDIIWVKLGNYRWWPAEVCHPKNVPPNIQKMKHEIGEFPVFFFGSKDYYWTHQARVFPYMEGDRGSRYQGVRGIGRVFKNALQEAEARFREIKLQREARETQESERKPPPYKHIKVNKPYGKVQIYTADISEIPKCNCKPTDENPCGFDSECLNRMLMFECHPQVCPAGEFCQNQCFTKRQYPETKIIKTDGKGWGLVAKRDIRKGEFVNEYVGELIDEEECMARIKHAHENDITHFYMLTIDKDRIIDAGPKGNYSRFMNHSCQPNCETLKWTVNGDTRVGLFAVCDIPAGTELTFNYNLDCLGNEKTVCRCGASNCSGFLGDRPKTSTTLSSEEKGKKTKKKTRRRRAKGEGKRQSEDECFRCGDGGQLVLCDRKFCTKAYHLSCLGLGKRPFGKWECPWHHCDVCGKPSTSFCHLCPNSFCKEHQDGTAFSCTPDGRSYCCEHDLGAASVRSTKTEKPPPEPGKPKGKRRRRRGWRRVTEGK
Casp6 inh: blocks human caspase-6 cleavage activity; P55212; purified caspase-6, Z-VEID-R110 cleavage fluorescence; inhibition, % at 12.5 µM; AID 686996; actives 0.53% (n = 350,000);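 active = mean inhibition across replicates at least about 35%, with every replicate also reaching that limit, limit read from the data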;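 note: 0% = median of neutral control wells and 100% = no fluorescence left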
* hit, by the source's call; nt = no result shown.

SMILES	Mot1-301 SUMO	CDK5 inh	ALR inh	Glyco luc inh	NSD2 inh	Casp6 inh
C/C(=N/NC(=O)CN1CCN(S(=O)(=O)c2ccc(Br)cc2)CC1)c1cccnc1	-14.5	0.0	-6.9	2.6	7.2	nt
C[C@H](CO)N1C[C@H](C)[C@H](CN(C)C(=O)[C@H]2CCCN2C)OCc2ccccc2-c2c(n(C)c3ccccc23)C1=O	nt	nt	nt	nt	nt	-1.0
COc1cc(C(C[N+](=O)[O-])c2c(C)[nH]c3ccccc23)ccc1O (configuration not stated)	7.9	0.3	98.8*	-0.8	8.4	-3.3
O=C(N[C@H]1CC[C@@H](CCn2cc(C3(O)CCCC3)nn2)O[C@@H]1CO)C1CCOCC1	nt	nt	nt	nt	nt	2.4
CN=C1S/C(=C\c2ccc(O)c(Br)c2)C(=O)N1C	-25.5	5.9	96.3*	-1.1	1.8	-1.7
COc1ccc2c3c(n(C)c2c1)[C@@H](CO)N(C(=O)CN1CCOCC1)CC31CN(Cc2ccncc2)C1	nt	nt	nt	nt	nt	-4.7
CCCNC(=O)C[C@@H]1CC[C@H]2[C@H](COc3ccc(NC(=O)Nc4c(C)noc4C)cc3C(=O)N2C)O1	nt	nt	nt	nt	nt	0.1
CN(C)CC(=O)Nc1ccc2c(c1)[C@H]1C[C@H](CC(=O)NCc3cccc(F)c3)O[C@H](CO)[C@H]1O2	nt	nt	nt	nt	nt	-3.1
Nc1cccc(-c2cc3ccccc3oc2=O)c1	26.9	-2.3	99.0*	-9.2	0.8	2.7
COCCNC(=O)c1onc(CSc2ccc(C(C)C)cc2)c1C(=O)O	8.7	3.3	89.4*	-0.9	nt	-1.1
COC(=O)Nc1ccc(S(=O)(=O)N2CCCC(C(=O)NC3CCCCC3)C2)cc1 (configuration not stated)	-5.7	1.4	50.5	-2.4	-2.8	-2.0
COc1ccc2nc(S(=O)Cc3ncc(C)c(OC)c3C)[nH]c2c1 (configuration not stated)	-12.0	1.6	97.6*	0.9	nt	10.6
O=C(CN1CCN(Cc2ccc(F)cc2)CC1)NCCc1ccccc1	-4.7	1.5	nt	1.1	2.2	-4.0
CC1CCN(C(=O)CSCC(=O)Nc2nc(-c3cccs3)cs2)CC1	7.2	1.4	98.5*	-0.9	nt	-1.3
c1ccc(N/N=C(\Cc2ncc[nH]2)c2ccccc2)cc1	11.2	-0.6	98.7*	-1.7	7.1	0.4
COc1cccc(C(=O)N2CCN=C2SCc2cccnc2)c1OC	17.5	0.3	99.8*	-1.0	nt	-1.0
CCN(CC)c1ccc(C=NN2CCCCCC2)cc1	nt	-0.3	nt	1.2	4.9	1.7
COC(=O)c1ccc2c(=O)n(Cc3ccco3)c(SCC(=O)Nc3ccccc3Cl)nc2c1	116.2	0.7	3.5	-5.4	0.5	nt
O=C(N[C@@H]1CC[C@H](CCn2cc(Cc3ccccc3)nn2)O[C@H]1CO)c1ccccn1	nt	nt	nt	nt	nt	0.7
O=C(N/N=C/c1cc(Br)c(O)c(Br)c1O)c1cccnc1	13.0	-0.3	41.6	-2.2	16.9	40.2*
CC(C)c1ccc(CNc2ccc3c(c2)ncn3C)cc1	-17.3	-0.6	78.2*	0.6	10.2	-0.4
CC(Cc1ccccc1)NC(=O)CC(c1ccccc1)c1ccccc1O (configuration not stated)	-5.4	1.0	-15.7	-3.3	-0.9	0.8
Cc1csc(SCC(=O)Nc2c(C)n(C)n(-c3ccccc3)c2=O)n1	-16.7	-1.2	0.1	-0.1	-0.8	nt
O=C(COc1ccc(Br)cc1)Nc1ccncc1	14.2	-1.8	3.3	-0.3	26.4	nt
Cc1ccccc1Nc1c(-c2ccc(N3CCOCC3)cc2)nc2ncccn12	nt	-1.5	98.2*	-3.1	nt	1.1
O=C(NCCN1CCN(c2ccccc2)CC1)C1CCCN(S(=O)(=O)c2cnc[nH]2)C1 (configuration not stated)	10.5	0.6	97.1*	1.0	nt	nt
CNC[C@@H]1Oc2c(NC(=O)Nc3ccc(OC)cc3)cccc2C(=O)N([C@H](C)CO)C[C@@H]1C	nt	nt	nt	nt	nt	1.8
O=c1c2ccccc2nc2c3ccccc3c(NCc3ccco3)nn12	-15.2	-2.0	90.8*	9.1	1.2	nt
COc1cccc(S(=O)(=O)N2C[C@@H](O)COC[C@H]3O[C@@H](CC(=O)N4CCCCC4)CC[C@@H]32)c1	nt	nt	nt	nt	nt	-0.8
